# Source: PubChem
# This is a sample that favours compounds with a hit; in the whole collection about 3.5% have one here.
# GPR151 ag = activators of human GPR151, primary screen, cell-based, PathHunter beta-arrestin, luminescence; AID 1508602, 2020; PathHunter beta-arrestin GPR151 cells; activation, % at 11.2 µM; hit rate 1% among 650,000; in the data active means activation above about 4.9%;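 further: 0% = median of compound wells and 100% = cells with positive control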
# TEAD-YAP block = TEAD-YAP interaction inhibition, primary screen, TEAD-YAP interaction inhibitor project, luminescence, HEK-TIYL cells. TEAD-Gal4/YAP UAS-luciferase luminescence. inhibition, % at 9.12 µM. hit rate 1.4% among 640,000. AID 1259422, 2018; in the data active means inhibition above about 32%;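 further: 0% = median of test compound wells and 100% = reference inhibitor wells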
# FBW7 activator = FBW7 E3 ligase activators, primary screen, biochemical, AlphaScreen, human; F-box/WD repeat-containing protein 7 (Homo sapiens), Q969H0; AlphaScreen FBW7–phospho-cyclin E peptide binding, activator screen; normalized activity (activation), % at 26.1 µM; hit rate 0.13% among 650,000; in the data active means normalized activity above about 1.9%;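 further: purified mutant Fbw7 with reduced substrate affinity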
# Target sequence (Q969H0 whole entry, looked up): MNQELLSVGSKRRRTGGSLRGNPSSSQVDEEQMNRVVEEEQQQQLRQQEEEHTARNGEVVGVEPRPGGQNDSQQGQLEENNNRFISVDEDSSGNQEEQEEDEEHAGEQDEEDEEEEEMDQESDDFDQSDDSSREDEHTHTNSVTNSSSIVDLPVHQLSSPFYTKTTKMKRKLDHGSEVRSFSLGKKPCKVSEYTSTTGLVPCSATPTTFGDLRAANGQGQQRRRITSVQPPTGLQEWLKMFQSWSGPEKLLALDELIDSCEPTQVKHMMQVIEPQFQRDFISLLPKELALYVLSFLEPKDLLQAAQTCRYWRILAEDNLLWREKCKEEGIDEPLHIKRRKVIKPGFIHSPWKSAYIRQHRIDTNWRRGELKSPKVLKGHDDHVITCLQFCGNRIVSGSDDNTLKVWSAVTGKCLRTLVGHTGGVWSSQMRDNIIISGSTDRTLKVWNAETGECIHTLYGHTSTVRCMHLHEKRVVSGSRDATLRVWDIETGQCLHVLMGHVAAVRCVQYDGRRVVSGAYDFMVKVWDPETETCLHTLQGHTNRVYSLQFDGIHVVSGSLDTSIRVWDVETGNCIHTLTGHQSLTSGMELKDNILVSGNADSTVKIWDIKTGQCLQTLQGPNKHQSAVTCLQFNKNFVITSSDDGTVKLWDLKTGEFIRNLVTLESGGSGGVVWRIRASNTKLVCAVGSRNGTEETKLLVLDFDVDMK
# MITF primary = MITF inhibitors, primary screen, biochemical, AlphaScreen, human. Microphthalmia-associated transcription factor (Homo sapiens), O75030. AlphaScreen MITF homodimerization, bead proximity signal. inhibition, % at 2.6 µM. hit rate 0.91% among 650,000. AID 1259374, 2018; in the data active means inhibition above about 50%;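 further: 0% = vehicle wells with protein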
# Numbers without * were called inactive.
SMILES,GPR151 ag,TEAD-YAP block,FBW7 activator,MITF primary
Cc1cc(Br)ccc1S(=O)(=O)N1CCOCC1,-0.1,-7.2,0.0,2.8
CC(=O)C(CC(=O)O)C1=C(O)CC(C)(C)CC1=O (stereo unspecified),-2.2,4.8,0.1,10.7
Cc1cccc(C(=O)NC(=S)Nc2cccc(C(=O)O)c2)c1,-1.3,-42.3,-0.3,-2.5
CC(=O)c1ccc(NC(=O)C(NS(=O)(=O)c2cccs2)C(C)C)cc1 (stereo unspecified),-1.5,5.5,0.7,10.8
Cc1cc(C)c(C#N)c(SCc2nc3ccccc3[nH]2)n1,-0.3,-54.1,0.2,-2.2
CCOc1ccc(NC(=O)NCc2noc3ccc(C)cc23)cc1,0.0,6.7,0.0,6.4
Nc1ncnc(N/N=C/c2ccccc2OC(F)F)c1[N+](=O)[O-],-7.8,47.7*,-0.6,8.0
CC(C)n1cnc2c(NCc3nc4ccccc4[nH]3)nc(Nc3ccccn3)nc21,0.7,85.0*,0.6,0.2
Cc1cccc(OCC(=O)Nc2nccs2)c1C,-4.6,32.0*,-0.1,7.2
CCOC(=O)c1[nH]c2c(c1C)C(=O)CC(c1ccc(OC)c(OC)c1)C2 (stereo unspecified),0.1,2.6,0.0,7.3
O=S1(=O)C=C(Sc2nc3ccccc3s2)c2ccccc21,-0.6,61.1*,0.1,-0.6
Cc1ccc(OCCOCCN2CCOCC2)c(C)c1,1.9,-14.6,-0.1,-1.1
O=C(COc1ccccc1F)Nc1nccs1,-8.1,-1.4,-0.1,5.9
COc1cc(-c2[nH]nc3c2C(c2ccccc2Br)C(C#N)=C(N)O3)cc(OC)c1OC (stereo unspecified),-0.1,35.8*,0.0,-2.9
O=C(CCl)N(C1CCCCC1)C1CCS(=O)(=O)C1 (stereo unspecified),0.9,70.1*,0.2,-0.1
O=C(NC1CC1)c1ccc2c3c(cccc13)CC2,1.0,9.4,-0.3,8.1
COc1ccccc1N1CCN(C(=O)CN2CC=C[C@@H]2C(=O)NCCc2ccccc2)CC1,0.4,41.9*,0.1,-21.8
COc1cc(Nc2nc3ccc(C)cc3n3cnnc23)cc(OC)c1OC,0.9,33.9*,0.0,19.9
COc1ccc(CCNc2nc(Nc3ccc(N4CCOCC4)cc3)nc3nc[nH]c23)cc1,2.7,48.7*,-0.1,14.8
CC1CN=C(N(C)C(=O)Nc2cccc(Cl)c2)S1 (stereo unspecified),-0.7,-19.7,-0.1,2.4
S=C(Nc1ccc(Cl)cc1)N(Cc1ccccc1)Cc1cccs1,1.3,5.1,0.2,8.4
CC(=O)c1cccc(-c2nc(N)c3ncn(-c4ccsc4)c3n2)c1,-0.1,55.9*,-0.2,-7.5
Oc1c(C(Nc2ccccn2)c2ccco2)ccc2cccnc12 (stereo unspecified),0.9,63.1*,-0.3,27.8
CC1=CC(C)(C)N(C(=O)Nc2ccc(Cl)cc2)c2ccc(C)cc21,-0.9,-10.5,0.0,7.4
COC(=O)C1=CN(CC2CCCO2)C=C(C(=O)OC)C1c1cccc(Oc2ccccc2)c1 (stereo unspecified),0.0,-23.5,2.4*,-16.1
SMILES,GPR151 ag,TEAD-YAP block,FBW7 activator,MITF primary
CCSc1nnc(NC(=O)CCC(=O)Nc2nnc(SCC)s2)s1,-0.9,5.8,0.1,12.2
CC1=CC(C)(C)N=C(Nc2nc(C)c3cc(C)cc(C)c3n2)N1,0.1,59.3*,0.0,-7.6
COc1ccc(CC(=O)Nc2cc(NC(=O)c3cccs3)ccc2C)cc1OC,-0.9,32.4*,0.1,17.4
Cc1ccc(N2CC(C(=O)Nc3nccs3)CC2=O)cc1Cl (stereo unspecified),2.3,61.2*,0.4,5.2
COc1ccc2[nH]c(=O)c(CN(CC3CCCO3)S(=O)(=O)c3ccccc3F)cc2c1 (stereo unspecified),0.8,33.8*,0.3,2.6
Cc1sc(NC(=O)c2ccncc2)nc1-c1ccccc1,0.8,1.5,0.2,25.4
CCOC(=O)C1CCN(Cc2ccc([N+](=O)[O-])o2)CC1,0.7,-3.6,-0.1,41.0
COc1cc(Br)c(CN(C)CCN(C)C)cc1OC,1.3,-3.2,-0.2,-15.7
O=c1cc(-c2ccccc2)oc2cc(O)c(O)cc12,0.0,70.1*,-0.4,1.7
CN(C(=O)c1cccc2ncccc12)c1nc2c(s1)CCc1occc1-2,-0.3,-7.4,7.5*,11.6
COC(=O)COc1cccc(/C=C2\Oc3cc(OC)ccc3C2=O)c1,4.5,4.2,0.0,-2.7
COc1cc(-c2nc(C(N)=O)c3[nH]c(=O)n(-c4ccc(C)cc4)c3n2)cc(OC)c1OC,0.5,6.3,-0.1,-11.3
COc1ccc(C(=O)Oc2ccc3c4c(c(=O)oc3c2)CCCC4)cc1OC,-0.5,3.7,-0.1,-5.9
Nc1ccc(NC(=O)c2nc[nH]c2C(=O)O)cc1,-0.3,5.6,-1.8,85.5*
O=C(O)CN1C(=O)/C(=N\N2C(=O)CSC2=S)c2ccccc21,-0.7,4.6,-0.3,55.5*
Cc1ccc2cc3c(nc2c1C)OC(C)C(=O)N(Cc1ccco1)C3 (stereo unspecified),0.9,55.6*,0.0,3.6
COC(=O)C1CCN(Cc2ccc3c(c2)CN(C(=O)Cc2cccc(F)c2)CCO3)CC1,-0.9,5.6,2.1*,17.9
COc1ccc(-c2nc3ccccc3c(=O)n2NCc2cccc(OC)c2)cc1,-0.1,7.8,0.0,9.6
C=CCn1cc(/C=c2\sc3n(c2=O)C(c2ccc(Cl)cc2)C(C(=O)OCC)=C(C)N=3)c2ccccc21 (stereo unspecified),1.3,-1.1,0.1,15.7
C=CCn1c(C)cc(C(=O)CSc2nnc(N)s2)c1C,-5.7,39.5*,0.1,4.4
CC1=C(C(=O)OCc2ccc3c(c2)OCO3)C(c2cc3c(cc2Br)OCO3)NC(=O)N1 (stereo unspecified),1.0,1.4,0.0,-8.6
COc1ccc(-c2cc(N3CCN(C/C=C/c4ccccc4)CC3)ncn2)cc1,0.8,35.3*,0.0,-8.9
COc1cc(/C=N/Nc2ccccc2[N+](=O)[O-])cc(Br)c1O,-5.2,-54.3,-0.5,9.3
CC(C)(C)c1ccc(C(=O)Nc2ccc(O)cc2C(=O)O)cc1,-0.7,33.7*,-0.6,18.2
Cc1cc(NC(=O)C(C)C)n(-c2ccc(F)cc2)n1,3.3,-0.7,0.1,-2.5
SMILES,GPR151 ag,TEAD-YAP block,FBW7 activator,MITF primary
CC(=O)Nc1ccc(Nc2nc(-c3ccc(C(=O)N4CCN(C)CC4)cc3)nc3c2ncn3-c2ccsc2)cc1,0.8,36.0*,0.0,2.2
O=C(O)c1ccc(-c2cnc3ccc(NCc4ccc5c(c4)OCO5)nn23)cc1,-0.8,-3.1,0.3,-15.5
O=C(Oc1ccccc1)c1cc2ccccc2oc1=O,0.5,-3.1,-0.1,-2.4
COc1ccccc1Nc1nc(C)nc2sc(C)c(C)c12,1.5,-11.6,0.0,-7.0
CS(=O)(=O)N(CC(=O)NC1CC1)c1ccc2c(c1)OCO2,1.7,8.3,0.5,-9.4
COc1ccc2c(c1)CC(c1nc3c(F)cc(-c4ccnc(N)n4)cc3[nH]1)NC2 (stereo unspecified),-0.7,-5.3,0.1,11.8
O=C(Nc1ccc([N+](=O)[O-])cc1)Nc1ccon1,1.3,61.9*,-0.1,16.4
